Reference: ChEMBL document CHEMBL4513216, “Probing the Open Global Health Chemical Diversity Library for Multistage-Active Starting Points for Next-Generation Antimalarials” (ACS Infect Dis, 2020)
About 8,600 (12%) of roughly 69,000 compounds showed an effect of 50% or more. Shown is part of a subset that was picked to be rich in strong results.

test system: Plasmodium berghei; experiment: Screen against P. berghei liver stage (PbLuc), transformed with Luciferase, at 10uM; format: functional, HepG2; details: tested at 10 uM

SMILES | INHIBITION [%]
O=C(c1cccc(F)c1)N(CCCO)S(=O)(=O)c1cccs1 | -38.8
CCc1ncncc1C(=O)N1CCCN(Cc2ccccc2C)CC1 | 19.6
Cc1ccncc1C(=O)N1C[C@H]2CN(CC3CCC3)C[C@@]2(C(=O)O)C1 | 42.3
Cc1ccc(F)cc1S(=O)(=O)N1C[C@@H](C)[C@@](C)(O)C1 | 43.6
Cn1c(CN2CCCCCC2)cc(=O)c(O)c1CN1CCCC1 | 63.1
CCN1C[C@H]2[C@@H](C1)N(S(=O)(=O)c1cccnc1)CC[C@H]2OC | 59.1
Fc1ccc(F)c(CN2CCC(c3cnccn3)CC2)c1 | 34.1
CN(C)CCN1C(=O)CCC12CCN(Cc1cccs1)CC2 | 29.7
CN1CCOC(C(=O)Nc2ccc3[nH]nnc3c2)C1 (configuration not stated) | 59.7
O=C(Nc1cc(C(F)(F)F)c[nH]c1=O)N1CCOCC1 | -31.8
CCC[C@H]1CN(Cc2cc(C#N)n(C)c2C)C[C@@H]1NS(=O)(=O)CC | 61.8
CCC12CN3CC(CC)(CN(C1)C3c1[nH]c(=O)[nH]c(=O)c1C)C2=O (configuration not stated) | 11.1
CC(=O)N1CCCCC[C@@H]2[C@@H]1[C@H](c1cccc(F)c1)CN2C(C)=O | 20.1
CCN(Cc1ccc(N(C)C)cc1)S(=O)(=O)c1cc(Br)ccc1OC | 7.65
Fc1cccc(Oc2nccnc2C2CCN(C3CCOCC3)CC2)c1 | 52.7
Cn1ccnc1CN1CCC(c2nc3ccccc3n2C)CC1 | 39.3
CNC(=O)CN1CCOCC2(CCCN(Cc3ccsc3)C2)C1 (configuration not stated) | -17.1
COCCN1CC[C@@H](O)[C@@H]1Cc1ccccc1 | 6.32
O=c1cc(CN2CCCC(CCc3c(F)cccc3F)C2)[nH]c(=O)[nH]1 (configuration not stated) | 58.5
N#Cc1cccc(NC(=O)N[C@H](CO)Cc2ccc(O)cc2)c1 | 60.9
Cc1nn(C)c(N(C)C)c1CNCC(O)COc1cccc(F)c1 (configuration not stated) | 83.2
CN(CCc1ccccn1)c1cnn(C)c(=O)c1Br | -18.9
Cn1cc(C(=O)NCc2cn3c(n2)CN(CC2CCCC2)CC3)cn1 | -2.17
CN1CCN(Cc2ccc(-c3ccc(C(N)=O)cc3)nc2)CC1 | 24.2
CCn1c(N)nc2cc(C(=O)NCCc3ccncc3)cnc21 | -20
Cc1nc(C)n(CCNC2CCN(c3ncnc4c(C)csc34)CC2)n1 | -12.4

SMILES | INHIBITION [%]
CCc1nnc2n1CCN(C(=O)c1cnc(-c3cccs3)s1)C2 | 19.3
Cc1ncsc1C(=O)N(Cc1ccccc1)C1CC1 | 33.45
Cn1nc2c(cc1=O)CN(Cc1nc(-c3ccco3)no1)CC2 | -7.31
CNc1ccc(C)cc1C(=O)N1CCCC2(CCNC2)C1 (configuration not stated) | 33.7
Cc1n[nH]c(CN2CCN(C(=O)C3CCC3)[C@@H]3CS(=O)(=O)C[C@@H]32)n1 | -2.79
COCCN(C)C[C@@H]1CN(c2cc(C)nc3ccccc23)C[C@@H]1CO | -34.8
Cc1cc(N2CCC(N(C)C(=O)Nc3ccccc3)CC2)nc(C)n1 | 4.71
CCOC(C)c1nccn1Cc1c(C)noc1C (configuration not stated) | 3.19
CN1CCn2c(-c3cccc(F)c3)cnc2C12CCN(CC1CC1)CC2 | 8.85
Cc1ncc(C(=O)NCCNc2ncnc3sccc23)s1 | 77.1
COc1ncc(C(F)(F)F)c(C(=O)O)c1Cl | 24.2
CCN(CC)C(=O)c1ccn(COc2ccc(F)cc2F)n1 | -3.93
N#Cc1ccccc1CN1C[C@H]2CC[C@@H](C1)N(CC1CC1)C2=O | 25.1
Cc1cc(C)nc(N2CCC(C(=O)Nc3n[nH]c(C(C)C)n3)CC2)n1 | 24.7
CC(=O)Nc1ccc(CNCc2ccc(CS(C)(=O)=O)cc2)cc1 | 38
Cn1c(NCC(O)c2ccccc2F)c(C#N)c(=O)n(C)c1=O (configuration not stated) | -5.25
Cc1nn2cc(CCNC(=O)c3cc(C(C)C)no3)nc2s1 | -97.2
CC(C)c1csc(C2CCCN(C(=O)c3ccc[nH]3)C2)n1 (configuration not stated) | 59.1
COCC(=O)N1CCC(c2cc3ncccc3c(O)n2)CC1 | -27.4
Cc1ccc(CN2CCC(Cc3nnc(CO)n3C)CC2)cc1C | 4.48
O=C(O)c1ncccc1N1CCCCC1 | 6.83
CC(NCCN1CCC(N(C)C)CC1)c1ccc(Cl)s1 (configuration not stated) | 27.7
Cc1nc[nH]c1CN1CCC2(CC1)CC(Nc1ncccn1)CO2 (configuration not stated) | 27.6
CCc1nc(CNC2CCN(c3ccc(OC)cc3)CC2)cs1 | 34
Cc1ccc(N2CCO[C@H]3CN(Cc4cc(C)on4)CC[C@H]3C2=O)cn1 | 48.6
COc1ccc(Nc2nc3c(C)nn(C)c3c(=O)n2C)c(C)c1 | 29
